Bioassay records as filed in PubChem BioAssay.
Wnt act – activators of Wnt/beta-catenin signaling | Wnt/beta-catenin reporter cell assay, activator, plate reader | activation, % at 9.35 µM | 300,000 tested, 1.2% active | AID 743398; in the data active = activation above about 30%, passing the limit was not always enough; inconclusive = no clear call, values can overlap the other calls;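 also: 0% = neutral control wells and 100% = positive control wells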
MITF TRPM1 HTS – activators of MITF-driven TRPM1 promoter activity in SK-MEL-5 cells; AID 588334; SK-MEL-5 TRPM1-promoter luciferase, 24 h; % of positive control, neutral wells = 0; activation, % at 12.5 µM; 300,000 tested, 0.75% active;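 active = mean activation of at least 80% with every replicate also reaching 80%; inconclusive = mean reaches 80% but some replicate falls short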;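 also: 0% = neutral control wells and 100% = parthenolide positive control wells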
esBAF inh – SWI/SNF esBAF complex inhibition | mouse ES cells, Bmi1-luciferase knock-in reporter, 24 h; 100% = twice the neutral-well signal | reporter increase, % at 12.5 µM | 350,000 tested, 2% active; in the data active = activation above about 40%; inconclusive = no clear call, values can overlap the other calls;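 also: 0% = median of the plate's neutral control wells and 100% = double that signal; a rise in the Bmi1 reporter signal indicates esBAF inhibition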
Env fusion inh – blocks HIV Env-driven cell-cell fusion; inhibition, % at 12.3 µM; 360,000 tested, 1.1% active; AID 651610; HeLa-JRFL Env/CEM21 cell fusion, luciferase;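 active = mean replicate inhibition score of at least 50 and every replicate individually at or above 50; inconclusive = only one of the two criteria met; inactive = mean below 50 and not all replicates reaching 50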;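 also: 0% = plate neutral controls and 100% = maraviroc near 300 nM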
miR-122 sensor – inhibitors of miR-122 in Huh7 cells; Huh7 miR-122 Renilla luciferase sensor, 48 h; neutral wells = 0, positive control = 100; activation (reporter increase), % at 12.5 µM; 340,000 tested, 0.3% active; AID 602342;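 active = mean replicate activation score at least 90 and every replicate individually at or above 90; inconclusive = only one of the two criteria met; inactive = neither criterion met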;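 also: higher luciferase means less miR-122 activity so hits act as miR-122 inhibitors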
Ring1 derepress – de-represses Ring1 in mouse ESCs, confirming esBAF inhibition; shares compounds with esBAF inh; mouse ESC E14, Ring1 mRNA RT-qPCR fold change; fold change at 33 µM; 550 tested, under 10 active; AID 743176;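 active = Ring1 gene expression raised more than 2-fold over untreated cells in both replicates at either tested dose; inconclusive = only one replicate above 2-fold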;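 also: Ring1 transcript normalised to actin housekeeping signal by TaqMan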
Fgf4 repress – confirmation of esBAF inhibitors: Fgf4 repression in mouse ESCs. mouse ESC E14, Fgf4 mRNA qPCR fold change; active compounds read low. Fgf4 expression fold change at 33 µM. shares compounds with esBAF inh. 550 tested, 4% active;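 active = Fgf4 expression under 0.8 fold of control in both repeat measurements at one or both tested doses; inconclusive = under 0.8 fold in just a single repeat measurement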;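 also: Fgf4 transcript normalised to actin in duplex TaqMan qPCR; cells exposed to compound for 24 h before lysis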
esBAF Bmi1 qPCR – de-represses Bmi1 in mouse ESCs, confirming esBAF inhibition | shares compounds with esBAF inh | mouse ESE14 ES cells, Bmi1 mRNA qPCR fold; active compounds read high | fold change at 33 µM | 550 tested, under 10 active | AID 743180;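 active = Bmi1 expression fold change above 6 at either tested concentration, seen in replicate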;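 also: higher fold means more Bmi1 de-repression and stronger esBAF inhibition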
A549 cytotox – kills or reduces viability of A549 cells | shares compounds with esBAF inh | A549 cytotoxicity, plate reader | cell viability change % (negative = cytotoxic), % at 25 µM, hits read low | 550 tested, under 10 active | AID 743188; call rule not given here
HepG2 tox SP – HepG2 cell cytotoxicity at single point; plate reader; active compounds read low; 550 tested, 4% active; activity change, negative = inhibition, % at 25 µM; shares compounds with esBAF inh; in the data active = activity change below about -50%
HEK293 tox SP – cytotoxicity in HEK293 cells; activity change, negative = inhibition, % at 25 µM, hits read low; 550 tested, 3% active; shares compounds with esBAF inh; plate reader; in the data active = activity change below about -38%, passing the limit was not always enough
Numbers without * were called inactive; [ ] = dose if it differs, or a comment. Shown are actives, neighbours in structure and some others; about 3.4% of the full set was active somewhere.

For Oc1ccc(Cl)cc1C=NN1CCCCCC1 the results were Wnt act 49.0*, MITF TRPM1 HTS 46.5, esBAF inh 65.5*, Env fusion inh -100.8, miR-122 sensor -1.8, Ring1 derepress 1.08, Fgf4 repress 1.02, esBAF Bmi1 qPCR 1.83, A549 cytotox -3.7, HepG2 tox SP 16.5 and HEK293 tox SP -28.8.
`C1=NN(c2ccccc2)C=NN1c1ccccc1` gave Wnt act -5.1, MITF TRPM1 HTS 68.4, esBAF inh 69.2*, Env fusion inh -51.4, miR-122 sensor -4.8, Ring1 derepress 0.901, Fgf4 repress 0.865, esBAF Bmi1 qPCR 1.7, A549 cytotox -4.7, HepG2 tox SP -12.7 and HEK293 tox SP -59.9*.
For Cc1ccc(S(=O)(=O)Nc2ccc3c(c2)CC(=O)N([C@@H](C)CO)C[C@H](C)[C@H](CN(C)S(=O)(=O)c2ccc(Cl)cc2)O3)cc1 the results were esBAF inh 3.2, Env fusion inh 5.3[16.7 µM] and miR-122 sensor -4.3[16.7 µM].
`Oc1cccc(/C=N/N2CCCCC2)c1O` gave Wnt act inconclusive, MITF TRPM1 HTS 66.5, esBAF inh 61.3*, Env fusion inh -16.4, miR-122 sensor -11.3, Ring1 derepress 1.02, Fgf4 repress 1.17, esBAF Bmi1 qPCR 1.87, A549 cytotox -11.7, HepG2 tox SP -42.5 and HEK293 tox SP -16.5.
For COC(=O)c1ccc2[nH]c(C3(O)CCCCC3)c(C)c2c1 the results were Wnt act inconclusive, MITF TRPM1 HTS 83.5*, esBAF inh 72.3*, Env fusion inh -44.9, miR-122 sensor -3.8, Ring1 derepress 1.13, Fgf4 repress 1.13, esBAF Bmi1 qPCR 0.966, A549 cytotox 1.1, HepG2 tox SP -55.7* and HEK293 tox SP 6.2.
`COc1ccc(NC(=O)Nc2ccc3c(c2)C(=O)N([C@@H](C)CO)C[C@@H](C)[C@H](CN(C)Cc2ccc4c(c2)OCO4)OCCCC[C@H](C)O3)cc1` gave esBAF inh -2.8, Env fusion inh -12.2[16.7 µM] and miR-122 sensor -5.0[16.7 µM].
Cc1ccc(S(=O)(=O)Nc2ccc3c(c2)CC(=O)N([C@H](C)CO)C[C@@H](C)[C@@H](CN(C)C(=O)Nc2ccc4c(c2)OCO4)O3)cc1 was read as esBAF inh -2.2, Env fusion inh 2.8[16.7 µM] and miR-122 sensor 8.6[16.7 µM].
For Clc1ccc(-c2cnnc(-c3ccccn3)n2)cc1 the results were Wnt act 25.3, MITF TRPM1 HTS inconclusive, esBAF inh 82.5*, Env fusion inh -72.8, miR-122 sensor -6.2, Ring1 derepress 1.25, Fgf4 repress 1.33, esBAF Bmi1 qPCR 2.02, A549 cytotox -22.8, HepG2 tox SP -30.9 and HEK293 tox SP -21.2.
For COc1ccc(NS(=O)(=O)c2cc(NC(=O)c3cnc(C)cn3)ccc2N2CCCC2)cc1 the results were MITF TRPM1 HTS 4.0, Env fusion inh -78.4 and miR-122 sensor 77.8.
Screening O=C(C[C@H]1CC[C@@H]2[C@H](COC[C@H](O)CN2Cc2cc(F)cc(F)c2)O1)NC1CCC1 returned esBAF inh 2.4 and miR-122 sensor 4.4[16.7 µM].
C[C@@H]1CN([C@@H](C)CO)S(=O)(=O)c2ccc(C#Cc3ccc(F)cc3)cc2O[C@@H]1CN(C)C(=O)NC1CCCC1 was read as esBAF inh -0.5, Env fusion inh -21.6[16.7 µM] and miR-122 sensor -2.5[16.7 µM].
`COc1cc(C=O)c(Br)cc1OCc1ccc(C)cc1` gave MITF TRPM1 HTS 21.5, esBAF inh 81.4*, Ring1 derepress 1.54, Fgf4 repress 1.12, esBAF Bmi1 qPCR 1.87, A549 cytotox -5.1, HepG2 tox SP 2.7 and HEK293 tox SP -10.9.
`Cc1ccc(NC(=O)Nc2ccc(F)cc2)cc1Cl` gave Wnt act 8.4, MITF TRPM1 HTS 43.5, esBAF inh 68.0*, Env fusion inh 1.6, miR-122 sensor 7.9, Ring1 derepress 1.28, Fgf4 repress 0.97, esBAF Bmi1 qPCR 1.65, A549 cytotox -2.2, HepG2 tox SP -34.2 and HEK293 tox SP -2.6.
For COc1ccc(-c2cc(C(=O)Nc3ccc(NC(C)=O)cc3)[nH]n2)c(C)c1 the results were Wnt act -1.8, esBAF inh 60.6*, Env fusion inh -23.8, miR-122 sensor 7.7, Ring1 derepress 1.16, Fgf4 repress 1.02, esBAF Bmi1 qPCR 1.52, A549 cytotox -11.7, HepG2 tox SP 0.7 and HEK293 tox SP -10.6.
For COc1ccccc1NC(=O)N[C@H]1CC[C@@H](CCNS(=O)(=O)c2ccc(Cl)cc2)O[C@H]1CO the results were esBAF inh 8.2 and Env fusion inh 12.2[16.7 µM].
`Cc1cc(Cl)c(O)c(-n2nc3ccccc3n2)c1` gave Wnt act -2.7, MITF TRPM1 HTS 64.9, esBAF inh 60.9*, Env fusion inh -19.4, miR-122 sensor 0.9, Ring1 derepress 0.943, Fgf4 repress 0.957, esBAF Bmi1 qPCR 1.23, A549 cytotox 5.3, HepG2 tox SP -37.7 and HEK293 tox SP 4.3.
For O=C(Nc1ccc2c(c1)OCO2)c1cnc(Cl)c(Cl)c1 the results were Wnt act -1.3, MITF TRPM1 HTS 52.8, esBAF inh 54.3*, Env fusion inh -48.0, miR-122 sensor 6.7, Ring1 derepress 0.967, Fgf4 repress 1.06, esBAF Bmi1 qPCR 1.03, A549 cytotox 4.9, HepG2 tox SP -9.3 and HEK293 tox SP -1.7.
Screening Nc1nnc(-c2cc3ccccc3oc2=O)s1 returned Wnt act 1.4, esBAF inh 26.4 and miR-122 sensor 3.8.
O=C(C[C@H]1CC[C@H](NC(=O)Nc2cc(F)ccc2F)[C@H](CO)O1)NCc1ccncn1 was read as esBAF inh -1.7 and Env fusion inh 4.0[16.7 µM].
`COc1cc(OC)c2c(-c3cccc(/C=C/c4ccc(F)cc4)c3)cc(=O)oc2c1` gave Wnt act -0.7, MITF TRPM1 HTS 95.6*, esBAF inh 85.9*, Env fusion inh -177.2, Ring1 derepress 1.14, Fgf4 repress 0.917, esBAF Bmi1 qPCR 2.68, A549 cytotox 3.2, HepG2 tox SP 29.3 and HEK293 tox SP 11.7.
